Reference: PubChem BioAssay AID652283 (National Center for Advancing Translational Sciences (NCATS), 2013)
Results filed as inconclusive are left out. Active and inactive are the calls of the source. Calls follow the shape of the dose curve; as a rule, active = well fitted inhibition curve with a large enough effect; inconclusive = small, poorly fitted or top-dose-only effect; inactive = no such curve, though single readings can be large or run the other way.

test: qHTS Assay for Lipid Storage Modulators: COS7 Assay against Probe and Analogs; conditions: COS7 lipid droplet area, BODIPY imaging, 18 h; cells loaded with 400 µM oleic acid
Procedure, shortened: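 COS7 cells treated 17-18 h with compound in 5% FBS medium, 0.2% DMSO and 400 microM oleic acid. Fixed cells stained with BODIPY 493/503 and Hoechst; lipid droplets counted from microscope images by visual review and image segmentation.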

Compound | max response | Potency
O=C(NCCc1ccc2c(c1)OCO2)c1cc2sccc2[nH]1 | 5.04% (inactive) | –
O=C(NCCc1ccc(OCC(F)(F)F)c(OCC(F)(F)F)c1)c1cc2sccc2n1Cc1ccccc1 | – | 2.96 µM (active)
Cc1cc(SCc2sc(-c3ccc(C(F)(F)F)cc3)nc2C)ccc1OCC(=O)O | 14.2% (inactive) | –
CCOC(=O)C1CCN(C(=O)C(C)(C)NC(=O)Nc2cccc(-c3csc(C)n3)c2)CC1 | 3.3% (inactive) | –
CCOc1ccc(CCNC(C)=O)cc1OCC | -6.62% (inactive) | –
CCOc1ccc(CCNC(=O)c2ccc3[nH]ccc3c2)cc1OCC | 20.9% (inactive) | –
O=C(NC1CCCc2c1cnn2CCO)c1ccccn1 (configuration not stated) | 14.9% (inactive) | –
CCOc1ccc(CCNC(=O)c2ccnn2Cc2cccc(C)c2)cc1OCC | – | 13.2 µM (active)
O=C(NC1CCCc2c1cnn2-c1ccc(F)cc1F)C1CC1 (configuration not stated) | 3.35% (inactive) | –
O=C(NC1CCCc2c1cnn2-c1ccc(O)cc1)c1ccccn1 (configuration not stated) | – | 10.5 µM (active)
O=C(NCCc1ccc2c(c1)OCO2)c1cc2sccc2n1Cc1ccccc1 | 19.6% (inactive) | –
CC(C)(C)OC(=O)NCCOCCOCCOCCn1ncc2c1CCCC2NC(=O)c1ccccn1 (configuration not stated) | 0.489% (inactive) | –
